Inconclusive results are not listed. Entries that show only a call come without a potency. Activity calls are given as the source filed them. Calls follow the shape of the dose curve; as a rule, active = well fitted inhibition curve with a large enough effect; inconclusive = small, poorly fitted or top-dose-only effect; inactive = flat fitted curve, though single readings scatter. *1 amine or outer side, *2 acyl side, *3 side chain or, on linkers, in order; H or OH if unused. Where a SMILES comes first, the peptide text is derived from it. Bridges are numbered along the chain shown (N, C = ends). [ ]: non-standard residue; d: D form. The star is where a group is joined. ξ: configuration not given here. X10 = NC1=NCCC(C(N[*:1])C(=O)[*:2])N1; ΔAla(3-NHCONH2) = NC(=O)NC=C(N)C(=O)O; ξβ3hOrn = NCCCC(N)CC(=O)*; Dap = NC[CH](N)C(=O)O
Potency is read from the fitted curve at half-maximal effect.

The subject of this assay is Zika virus NS2B-NS3 protease. The assay is described as follows: Primary screen GU AMC qHTS for Zika virus inhibitors (AID 1347154). Also: nearly all actives have a fitted effect of over 70% in size. Conditions: Zika NS2B-NS3 unlinked protease, AMC fluorogenic substrate; series mostly up to 54.1 µM. In outline: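 Fluorogenic AMC-substrate cleavage by noncovalent NS2B-NS3 protease complex (25 nM, pH 8.0 Tris buffer with Tween 20) followed for 15 minutes at room temperature (~20% conversion). Percent inhibition from ex340/em450 signal change, fitted by 4-parameter Hill equation.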
Background: Quantitative high-throughput screening tests each substance at several concentrations.
Regarding `Nc1cccc2c(N)cccc12`, the Potency is 36.9 µM (active).
On the same count and under the same terms, the same measure for `CN1CCCN(C(c2ccccc2)c2ccc(Cl)cc2)CC1` (stereo not drawn): “inactive”; for `Nc1c(NC/C=C\COc2cc(CN3CCCCC3)ccn2)c(=O)c1=O`: “inactive”.
For `CCCC(=O)O[C@]1(C(=O)CC)CC[C@H]2[C@@H]3CCC4=CC(=O)CC[C@]4(C)[C@H]3[C@@H](O)C[C@@]21C`, the Potency entry was “inactive”.
With `O=C(c1ccco1)N1CCNCC1`, the Potency entry is “inactive”.
Still for that read-out and setting: under `CCc1cc(S(=O)(=O)O)c2cc(C(C)C)cccc1-2` stands “inactive”; under `Cc1[nH]cnc1-c1ccc(Cl)cc1`, “inactive”; under `Cc1ccc(C(C)OC(=O)C2(C)CCC(C(=O)O)C2(C)C)cc1` (stereo not drawn), “inactive”.
Same read-out and setting: under `Cc1ccc(O)cc1` stands “inactive”; under `CC(C)(C)c1cc(C=O)cc(C(C)(C)C)c1O`, “inactive”; under `COc1ccc([C@@H]2Sc3ccccc3NC(=O)[C@@H]2O)cc1`, “inactive”.
Same read-out and setting: the same measure for `CCOC(=O)CN1CCCC1=O`: “inactive”; for `O=C(O)C(=O)Nc1cccc(-c2nn[nH]n2)c1`: “inactive”.
For `CC1(C)O[C@@H]2C[C@H]3[C@@H]4C[C@H](F)C5=CC(=O)C=C[C@]5(C)[C@@]4(F)[C@@H](O)C[C@]3(C)[C@]2(C(=O)CO)O1`, the Potency entry was “inactive”.
`Cc1cccc(OCC(O)CNC(C)(C)C)c1C` (stereo not drawn): the Potency result was “inactive”.
On the same count and under the same terms, under `CC(Oc1c(Cl)cccc1Cl)C1=NCCN1` (stereo not drawn) stands “inactive”; under `Cc1cc(O)c(C)c(C)c1O`, “inactive”; under `CC(=O)O[C@@H]1CC2C3CCc4cc(OC(=O)c5ccccc5)ccc4C3CCC2(C)[C@H]1OC(C)=O` (stereo partly drawn), “inactive”.
On the same count and under the same terms, the same measure for `CC(=O)c1cc2ccccc2s1`: “inactive”; for `CN(C)CCN1CCN(c2cccc(Cl)c2)C1=O`: “inactive”.
Take `CCC(=O)Oc1ccc2c(c1)CC[C@@H]1[C@@H]2CC[C@@]2(C)[C@H]1C[C@@H](OC(=O)CC)[C@@H]2OC(=O)CC`: the Potency entry was “inactive”.
For the compound `OCCOCCN1CCN(C(c2ccccc2)c2ccc(Cl)cc2)CC1` (stereo not drawn), the Potency result was “inactive”.
Same read-out and setting: the same measure for `C1=CC2C3C=CC(C3)C2C1` (stereo not drawn): “inactive”.
Same read-out and setting: the same measure for `CN(CC1(C)CCCO1)S(=O)(=O)c1ccc(Cl)c(S(N)(=O)=O)c1` (stereo not drawn): “inactive”.
On the same count and under the same terms, the same measure for `CCOC(=O)OCC/C(SC(=O)OCC)=C(\C)N(C=O)Cc1cnc(C)nc1N`: “inactive”.
As for `CCCCCOc1ccc(C2SC(=O)NC2=O)cc1OCC` (stereo not drawn), the Potency entry is “inactive”.
For `CO[C@@]1(NC(=O)CSC[C@@H](N)C(=O)O)C(=O)N2C(C(=O)O)=C(CSc3nnnn3C)CS[C@@H]21`, the Potency result was “inactive”.
In the case of `NS(=O)(=O)c1ccc(N2CCCCS2(=O)=O)cc1`, the Potency entry is “inactive”.
Consider `CCCOc1ccc2c(c1)CC[C@@H]1[C@@H]2CC[C@]2(C)C(OC)CC[C@@H]12` (stereo partly drawn), for which the Potency result was “inactive”.
With `Oc1ccccc1`, the Potency entry was “inactive”.
The same measure, in the same setting: under `CCOC(=O)C(O)c1ccccc1` (stereo not drawn) stands “inactive”.
As for `NCCCC(N)CC(=O)NCC1NC(=O)C(CO)NC(=O)C(N)CNC(=O)C(C2CCN=C(N)N2)NC(=O)C(=CNC(N)=O)NC1=O` (stereo not drawn) (H-[Dap]S[Dap](ξβ3hOrn)[ΔAla(3-NHCONH2)][X10]; lactam 1-C; configuration not given here), the activity change, negative = inhibition is -2.82% [at 0.59 µM] (inactive).
For `O=C(CCCl)NCCc1ccccc1`, the Potency entry was “inactive”.
As to `CCN(CC)CC(=O)Oc1ccc(NC(C)=O)cc1`, the Potency entry is “inactive”.
The same measure, in the same setting: the same measure for `Cc1ccc(C(=O)Oc2ccc(C(O)CNC(C)(C)C)cc2OC(=O)c2ccc(C)cc2)cc1` (stereo not drawn): “inactive”.
Still for that read-out and setting: under `O=C(c1cc(O)c(O)c(O)c1)c1ccc(O)c(O)c1O` stands 0.891 µM (active); under `CCCCCC(=O)O[C@]1(C(C)=O)CC[C@H]2[C@@H]3CCC4=CC(=O)CC[C@]4(C)[C@H]3CC[C@@]21C`, “inactive”.
In the case of `Cc1nc([N+](=O)[O-])cn1-c1ccc([N+](=O)[O-])cc1`, the Potency result was “inactive”.

The values are drawn from PubChem BioAssay (NCATS).
